# The list shows a part of the results. Active and inactive are the calls of the source.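 The calls were made as follows: active = inhibition averaging 50% or more, tested at 20 µM; inactive = the rest.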
# Test system: diaphorase (Clostridium kluyveri)
# Assay: C. kluyveri diaphorase inhibition, resazurin coupling – biochemical, fluorescence intensity, 30 µM NADPH, counter-screen for P. falciparum G6PD inhibitor project, confirmation (AID 504863);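 also: 0% = DMSO with enzyme and 100% = DMSO wells lacking diaphorase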
# Conditions: Diaphorase/resazurin coupled assay, resorufin fluorescence, at 20 µM, hits give high values
compound,measurement,value
O=C1NC(=O)N(c2ccccc2)C(=O)/C1=C/c1ccc([N+](=O)[O-])s1,inhibition,20.5% (inactive)

# — PubChem BioAssay AID504863 (Sanford-Burnham Center for Chemical Genomics, 2011)
